# Assay outcomes: PubChem, several laboratories
# Only some compounds are listed: those with a hit (about 2.2% of all), similar ones and a draw of the others.
# GC-B act: GC-B (human) receptor activation | 370,000 compounds, 0.11% hits | activation, % at 10 µM | HEK293-GC-B cells, CNP EC30, cGMP TR-FRET; 0% at EC30 CNP, 100% saturating CNP | P20594;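 active = activation at 10 µM reaching about 35% in either raw or pattern-adjusted values, limit read from the data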
# ADAM10 inh: inhibitors of human ADAM10. O14672. recombinant ADAM10, EDANS/DABCYL FRET peptide cleavage, 3 h. inhibition, % at 7 µM. 370,000 compounds, 0.62% hits;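 active = inhibition above a per-campaign cutoff equal to the mean of compounds falling between control-based bounds plus 3 SD, cut at about 20% in these data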;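 also: 0% = DMSO wells while the 100% control is not disclosed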
# KLK7 zymogen act: activates the human kallikrein-7 zymogen; P49862; purified proKLK7, EDANS-DABCYL substrate fluorescence; 100% is mature enzyme control, 0% vehicle; activation, % at 7 µM; 370,000 compounds, 0.9% hits;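 active = activation above the mean of all tested compounds plus 3 SD, computed per campaign excluding outliers beyond control limits, cut at about 13% in these data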
# Target sequence (P49862 whole entry, looked up): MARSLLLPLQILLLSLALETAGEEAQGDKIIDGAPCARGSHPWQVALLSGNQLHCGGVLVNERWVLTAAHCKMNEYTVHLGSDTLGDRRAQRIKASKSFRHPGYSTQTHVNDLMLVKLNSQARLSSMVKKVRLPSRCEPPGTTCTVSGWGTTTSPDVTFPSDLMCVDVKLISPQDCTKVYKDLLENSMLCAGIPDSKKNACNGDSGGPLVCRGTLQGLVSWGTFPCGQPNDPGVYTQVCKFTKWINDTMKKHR
# NPR1 activator: GC-A (human) enzyme activation; activation, % at 10 µM; 370,000 compounds, 0.14% hits; HEK293 GC-A cells, cGMP TR-FRET, EC30 ANP; 0% at EC30 ANP, 100% saturating ANP; AID 1671463; P16066; in the data active = activation above about 40%
# ADAM17 inh: inhibits human ADAM17 | P78536 | recombinant ADAM17, EDANS/DABCYL FRET peptide cleavage | inhibition, % at 6.95 µM | 370,000 compounds, 0.83% hits | AID 720648;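 active = inhibition above the mean of compounds lying between control limits plus 3 SD, set per campaign, cut at about 8.5% in these data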;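 also: 0% = DMSO-only wells as the low control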
# ADAM10 counter: ADAM10 inhibition, counter-screen for ADAM17 exosite hits. shares compounds with ADAM17 inh. recombinant ADAM10, EDANS/DABCYL FRET peptide cleavage, 3 h. inhibition, % at 6.95 µM. 2,900 compounds, 47% hits. AID 743256;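 active = mean inhibition over the triplicate runs exceeds the activity threshold set in the earlier primary screen, cut at about 20% in these data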;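 also: 0% = DMSO wells and 100% = marimastat wells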
# ADAM17 confirm: human ADAM17 inhibition, confirmation; AID 743257; 2,900 compounds, 65% hits; shares compounds with ADAM17 inh; recombinant ADAM17, EDANS/DABCYL QFRET peptide cleavage; inhibition, % at 6.95 µM;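 active = mean inhibition across replicates above the hit cutoff set in the primary screen, cut at about 8.5% in these data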;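 also: 0% = DMSO wells and 100% = marimastat wells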
# * marks the source's active call; other numbers are inactive results; · = no result given.
SMILES,GC-B act,ADAM10 inh,KLK7 zymogen act,NPR1 activator,ADAM17 inh,ADAM10 counter,ADAM17 confirm
CC(C)=CCc1cc([C@@H]2COc3c(ccc4c3C=CC(C)(C)O4)C2)c(O)cc1O,-2,13,0,-1,13*,13,8
CC(=O)Oc1ccc([N+](=O)[O-])cc1N1C(=O)c2ccccc2C1=O,3,6,-1,3,9.8*,23*,13*
COc1cccc(CN(C)C(=O)c2ccc(OCC(=O)Nc3cccc(C(F)(F)F)c3)c(OC)c2)c1,4,16,0,-4,8.8*,26*,15*
OC(c1cccc(Cl)c1)c1nc(/C=C/c2ccc(C(F)(F)F)cc2)cs1 (stereo not given),0,16,0,1,12*,1,6
C=CCN(Cc1ccc2c(c1)OCO2)C(C#CCCCC)C(C)C (stereo not given),-8,-1,·,-2,-2,·,·
C=CC[C@@H](CC(=O)N(CCO)Cc1ccccc1)C(=O)N[C@H](C)COC(=O)[C@@H](CC=C)Cc1ccc(F)cc1,-8,6,1,-4,2,·,·
CN(CC(=O)Nc1cccc(F)c1)CC(=O)Nc1cccc(S(=O)(=O)N2CCCCC2)c1,0,-2,1,-5,2,·,·
CN(CCCOC(=O)c1cc2ccccc2o1)C1CN(Cc2cn(Cc3ccccc3C(F)(F)F)nn2)S(=O)(=O)C1 (stereo not given),-6,-4,0,-5,-3,·,·
Cc1ccc(S(=O)(=O)N2C[C@H]3C(=O)C[C@@H](c4ccccc4F)N(S(=O)(=O)c4ccc(C)cc4)[C@H]3C[C@H]2c2ccccc2)cc1,1,-1,0,1,10*,14,6
CC(C)CC(=O)c1c(O)cc(O)c2c1OC1=C(C(=O)C(C)(C)C(=O)C1(C)C)C2CC(C)C (stereo not given),5,10,0,0,9.2*,13,8
C=CCN1C(=O)[C@@H](CC(=O)NCc2cccc3ccccc23)[C@]2(C(=O)OCC)CCCCC/C=C/12,-10,8,0,-3,11*,8,5
COC(=O)c1ccc2nc(-c3ccccc3)c(Cc3ccsc3)n2c1,15,-167,-10,13,-42,·,·
CC(=O)NC(c1cccc(F)c1)c1nc(/C=C/c2ccccc2)cs1 (stereo not given),-1,9,1,3,11*,11,6
O=C(NCc1cccs1)C1CCN(S(=O)(=O)c2ccc([N+](=O)[O-])cc2)CC1,-3,-1,0,4,-3,·,·
CC(Sc1cnc2ccccc2n1)C(=O)O (stereo not given),11,-5,-1,18,-6,·,·
C=C(C)C#CCNCc1ccccc1,0,-6,-1,1,-4,·,·
CCn1c2c(c3cc(Br)ccc31)CCC/C2=N\O,7,16,-1,12,9.5*,0,6
COc1ccc2c(c1)CCCN2C(=O)C1CCCN(S(=O)(=O)c2ccc(Br)s2)C1 (stereo not given),-9,-1,0,-1,5,·,·
C=CCn1c(SCC(=O)C(C)(C)C)nnc1-c1ccc(Cl)cc1,0,-3,0,0,1,·,·
CC(C)n1cc(NC(=O)C2CC(c3cccc(Br)c3)=NO2)cn1 (stereo not given),-1,13,1,3,9.0*,-5,-3
CCNC(=S)N1CCN(c2nc(-c3cccc(OC)c3)cs2)CC1,-2,4,0,-2,3,·,·
CCOc1ccc(-n2c(SCC(=O)Nc3ccc4cn[nH]c4c3)nnc2-c2ccncc2)cc1,-3,5,0,-5,2,·,·
CCOC(=O)c1c(NC(=O)Cn2nc(C(F)F)cc2C(F)F)sc(C)c1C,-12,18,1,0,9.1*,18,12*
CCCCN(CC)C(=O)CSc1nc2n[nH]c(C)c2c(=N)n1-c1cccc(C)c1,-12,2,0,-12,1,·,·
